Marburg entry inh – blocks Marburg virus binding to or entry into cells; Marburg virus pseudotyped entry inhibition, cell reporter; Potency, µM (titrated, usually from 37.8 µM), for the others: top-dose activity change, negative = inhibition, most hits filed as inhibitors; actives 1.8% (n = 300,000); AID 540276; calls by dose curve; tested in HEK293 cells; further: potency means the concentration at half of the fitted maximal effect
HCMV inh – human cytomegalovirus inhibition; HFF cells, HCMV-luciferase reporter, 72 h; hits give low values; activity change, negative = inhibition, % at 57.5 µM; actives 4.5% (n = 410,000); in the data active means activity change below about -60%; inconclusive means no clear call, values can overlap the other calls; inactive means above about -39%
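Cell-based, HFFs, 1000 cells/well, 16 h 37C; cpds in DMSO + HCMV-luc, MOI 1 PFU/cell; 72 h 37C; OneGlo luminescence after 5 min RT; norm. to buffer vs Salinomycin 10uM.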
FMDV inh – blocks foot and mouth disease virus; actives 1.2% (n = 410,000); FMDV antiviral cell-based qHTS; Potency, µM (doses to about 57.9 µM), inactives show at the highest dose activity change, negative = inhibition, hits mostly inhibitors; calls by dose curve; tested in HEK293T cells; further: read-out not given here; potency means the concentration at half of the fitted maximal effect; nearly all actives have a fitted effect of over 45% in size
Lassa entry inh – inhibitors of Lassa virus binding or cell entry; Lassa virus pseudotype entry inhibition, cell reporter; Potency, µM (highest dose often 37.9 µM), inactives show at the top dose activity change, negative = inhibition, usual class: inhibitors; actives 1.2% (n = 300,000); AID 540256; calls by dose curve; tested in HEK293 cells; further: potency means the concentration at half of the fitted maximal effect; nearly all actives have a fitted effect of over 50% in size
The depositor's hits bear a star; ? = inconclusive; . = no result given; ! = repeats disagree; [ ] = dose if it differs, or a comment. In the library only some 6.2% were active in any assay of this set; here they are far more common. On the % scale 0 is the no-effect control and ±100 the full control effect.

SMILES | Marburg entry inh | HCMV inh | FMDV inh | Lassa entry inh
CC(=O)c1ccc(NC(=O)Cn2c(=O)nc(-c3ccccc3)c3ccccc32)cc1 | . | 45 | 15% | 3%[46.1 µM]
c1ccc2c(c1)C(=NCC1CCCO1)NC2=NCC1CCCO1 (configuration not stated) | -1% | -6 | . | -10%
O=C(N/N=C/C(Br)=C/c1ccccc1)c1cnccn1 | ? | -61* | 25% | ?
O=c1c2ccccc2ncn1-c1ccc([N+](=O)[O-])cc1[N+](=O)[O-] | ? | ? | 0% | 18%[46.1 µM]
O=[N+]([O-])NC1=NCN(Cc2ccco2)CN1Cc1ccco1 | 0.28µM* | ? | -4% | 9%
Cc1ccc(CNC(=O)CN(Cc2cccs2)C(=O)C2(C)CC(=O)N=C3C=CC=CN32)cc1 (configuration not stated) | 4% | -77* | -9% | 8%
Cc1cc(Br)cc2c(C(=O)Nc3c(C)n(C)n(-c4ccccc4)c3=O)cc(-c3cccs3)nc12 | 6.5µM* | -63* | . | ?
O=C1NC(=O)C(c2ccccc2)(c2ccccc2)N1 | ? | -36 | -1% | -9%
CCOC(=O)/C=c1/s/c(=C\c2c(OC)ccc3ccccc23)c(=O)n1CC(=O)NCC1CCCO1 (configuration not stated) | ? | -87* | -11% | ?
CCCCCOC(=O)c1[nH]c2c(c1C)C(=O)CC(c1ccco1)C2 (configuration not stated) | 0.46µM* | . | ? | ?
COc1ccc(OCC(=O)Nc2nccs2)cc1 | ? | 20 | -64% | ?
CCC(=O)c1c(NCCc2ccccc2)cc(C)oc1=O | 1% | -98* | -18% | 1%
Cc1cc(C)n(C(C)CNS(=O)(=O)c2ccc(Cl)cc2)n1 (configuration not stated) | 0%[46.1 µM] | 17 | -8% | -6%[46.1 µM]
O=C(c1ccccc1)C1CCN(C(=O)c2cccs2)CC1 | -19%[14.2 µM] | 23 | 4% | 13%
CN1CCN(c2ncnc3c2cnn3C)CC1 | . | 21 | -2% | .
O=C(COC(=O)C1CCN(S(=O)(=O)c2ccc(Cl)c(C(F)(F)F)c2)CC1)NCC1CCCO1 (configuration not stated) | . | 2 | -4% | .
CC(C)(C)NC(=O)C(=O)NC(=O)c1c(F)cccc1Cl | 3%[46.1 µM] | -29 | -1% | 2%[46.1 µM]
COCCNC(=O)/C(C#N)=C/c1cccc(/C=C(\C#N)C(=O)NCCOC)c1 | ? | -68* | 14µM* | ?
Cc1ccc2nc(N(CCCN(C)C)C(=O)c3ccc4c(c3)CCCC4)sc2c1 | ? | -77* | ? | ?
O=C(NC1CC1)c1cccc(NC(=O)c2cn3ccccc3n2)c1 | ? | 17 | 3% | 5%
Cn1c(N)c(C(=O)NCc2ccccc2Cl)sc1=S | -17% | 5 | 0% | 5%
O=C(c1ccc2c(=O)n(Cc3ccc4c(c3)OCO4)c(=O)[nH]c2c1)N1CCN(c2ccccc2)CC1 | . | -14 | -13% | .
Cc1oncc1C(=O)Nc1ccc2ccccc2c1 | . | 44 | 29% | .
CC(=O)Nc1ccc(S(=O)(=O)N2CCN(CCCOc3ccccc3Cl)CC2)cc1 | 21% | -67* | 12% | 22%
O=S(=O)(c1ccccc1)c1nc(-c2ccco2)oc1Nc1ccccc1 | 0% | -62* | 31% | ?
SMILES | Marburg entry inh | HCMV inh | FMDV inh | Lassa entry inh
CCCCn1c(N)c(N(CCC(C)C)C(=O)C2=COCCO2)c(=O)[nH]c1=O | 17% | 33 | -19% | 9%
Cc1c(C(=O)N2CCOCC2)c(S(=O)(=O)Nc2ccc(F)cc2)c(C)n1C | . | 0 | 38% | .
Clc1ccc(C2=Nn3c(nnc3-c3cccs3)SC2)cc1 | 0% | -21 | -24% | 11%
Cc1ccc(N2CC(NC(=O)C(=O)c3c(C)[nH]c4ccccc34)CC2=O)cc1C (configuration not stated) | 30% | -10 | -8% | 4%
CCCS(=O)(=O)NCCc1cc2c(OC)ccc(OC)c2[nH]c1=O | 23% | -77* | -24% | 7%
CN(Cc1ccccc1)C(=O)c1[nH]cnc1C(=O)NCc1ccc(CNC(=O)OC(C)(C)C)cc1 | . | -1 | ? | .
Cc1nc2ncccn2c1-c1csc(Nc2ccc(S(N)(=O)=O)cc2)n1 | . | 5 | 3% | .
Cc1cc(C)c(C#N)c(SCc2nnc(-c3ccccc3[N+](=O)[O-])o2)n1 | ? | -95* | 15% | ?
NC(N)=N/N=C/c1ccc(Cl)c(Cl)c1 | ? | ? | -23% | ?
CC(=O)Nc1ccc(NC(=O)COc2cccc3c2OC(C)(C)C3)cc1 | ? | -26 | 0% | -8%[46.1 µM]
CCCCOc1ccc(Br)cc1/C(C)=N/NC1=NCCN1 | 10µM* | -100* | 14µM* | 11µM*
CC(C)Oc1cc(F)ccc1-c1cc(C(=O)Nc2cccc(C(F)(F)F)c2)[nH]n1 | . | -64* | ? | .
CCOC(=O)Cc1nnc(Nc2ccc(C)cc2C)c2ccccc12 | 5% | -60* | ? | -16%
Cc1cc(NC(=O)CSCC(=O)Nc2ccccc2Oc2ccccc2)no1 | 2.8µM* | -37 | ? | ?
COc1cccc(O)c1CN1CCC(C(=O)Nc2ccc(-c3cccc(C)c3)cc2)CC1 | ? | -31 | ? | ?
Cc1cccc(OCC(=O)NCC(=O)n2nc(C)cc2C)c1 | 4% | 1 | 10% | 4%
CC1(C)CC(=O)C2=C(C1)NC(Nc1nc3ccccc3o1)=NC2c1ccccn1 (configuration not stated) | ? | ? | ? | -10%
Cc1nc2ccccn2c1C(=O)/C=C/c1cccc([N+](=O)[O-])c1 | . | -101* | 6.3µM* | .
O=C1CC(c2ccccc2)CC(O)=C1C=NC1CCCC1 (configuration not stated) | 8% | -9 | . | 1%
Cc1cc(C)c(S(=O)(=O)N2CCN(C(=O)CCOc3ccccc3C)CC2)c(C)c1 | -15% | -13 | -21% | -5%
CC[n+]1ccc(/C=C/c2ccc(N(C)C)cc2)c2ccccc21 | ? | -99* | 18µM* | ?
CCOC(=O)[C@@H]1[C@H]2COc3cc(OC)ccc3[C@H]2N2C(=O)N(c3ccc(C(F)(F)F)cc3)C(=O)[C@]12C | . | -88* | ? | .
COc1cccc(CNC(=O)Cn2cccc2C(=O)c2ccccc2)c1 | 6%[46.1 µM] | -96* | 14% | 12%[46.1 µM]
CC(C)(C)NC(=S)Nc1cccc(C(F)(F)F)c1 | ? | ? | -28% | .
